40 compounds from PubChem BioAssay (Tox21) can be followed below.

Molecules are shown by their SMILES. Records with an inconclusive call do not appear. Where a call stands in place of a potency, no number is given. The source made the active and inactive calls. Calls come from the whole dose curve.
Potency is the fitted concentration of half-maximal effect.

The target in this test is Acetylcholinesterase (Homo sapiens) (UniProt P22303). The test can be described thus: Acetylcholinesterase (AChE) small molecule antagonists: colormetric cell-based qHTS assay (AID 1347395). Note: nearly all actives have a fitted effect of over 30% in size. Particulars: SH-SY5Y cells AChE activity, colorimetric (Ellman); series mostly up to 115 µM. An excerpt: National Center for Advancing Translational Sciences [NCATS]
Sequence of Acetylcholinesterase (Homo sapiens) (P22303 whole entry, looked up): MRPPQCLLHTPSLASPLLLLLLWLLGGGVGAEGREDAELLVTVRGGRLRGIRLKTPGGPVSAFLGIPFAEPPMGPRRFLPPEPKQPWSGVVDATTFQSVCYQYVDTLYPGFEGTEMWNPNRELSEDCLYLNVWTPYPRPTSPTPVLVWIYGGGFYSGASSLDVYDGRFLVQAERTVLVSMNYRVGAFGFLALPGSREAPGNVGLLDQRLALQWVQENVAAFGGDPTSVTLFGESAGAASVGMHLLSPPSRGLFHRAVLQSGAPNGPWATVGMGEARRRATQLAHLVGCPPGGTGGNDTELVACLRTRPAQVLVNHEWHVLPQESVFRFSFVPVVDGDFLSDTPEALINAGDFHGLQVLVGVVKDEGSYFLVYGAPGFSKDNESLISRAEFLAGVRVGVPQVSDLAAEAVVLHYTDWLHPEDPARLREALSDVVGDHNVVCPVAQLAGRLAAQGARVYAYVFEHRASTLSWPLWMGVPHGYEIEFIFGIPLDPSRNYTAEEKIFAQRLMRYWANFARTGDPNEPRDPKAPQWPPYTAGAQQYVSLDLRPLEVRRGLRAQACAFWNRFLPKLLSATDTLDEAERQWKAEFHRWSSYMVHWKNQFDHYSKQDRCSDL
Division of Preclinical Innovation [DPI]
U.S. Environmental Protection Agency [EPA]
National Institutes of Environmental Health Sciences [NIEHS]
National Toxicology Program [NTP]
U.S. Food and Drug Administration [FDA]
Acetylcholinesterase (AChE) is the primary cholinesterase in the body that hydrolyzes a key neurotransmitter, acetylcholine. Inhibition of AChE activity can lead to neurotoxicity. The known inhibitors include organophosphorous pesticides (OP), chemical warfare agents, drugs, and various phytochemicals.
A homogenous cell-based assay using the Amplite Colormetric acetylcholinesterase assay kit (AAT Bioquest, Sunnyvale, CA) was used to evaluate the chemicals in the Tox21 10K library that inhibit AChE activity. The assay uses 5, 5-dithiobis-(2-nitrobenzoic acid) (DTNB) to quantify the thiocholine produced from the hydrolysis of acetylthiocholine by AChE from the SH-SY5Y cells.
Tox21 Assay Protocol Summary:
For the cell-based AChE assay, 2,000 SH-SY5Y cells in 4 uL/well were dispensed into black, clear-bottom 1536-well plates using a Multidrop Combi dispenser (Thermo Scientific, MA). The assay plates were incubated overnight at 37 C to allow cells to attach to the wells, followed by the transfer of 23 nL of compound or DMSO (vehicle control) by a Pintool Station (Wako Automation, CA). The plates were incubated for 30 min at 37 C and 5% CO2, followed by the addition of 4 uL of detection cocktail solution (DTNB, acetylthiocholine) into each well using a Flying Reagent Dispenser (Beckman Coulter, CA) and then 90 min incubation at 37 C.
In general terms: qHTS replaces the single test concentration by a dilution series.
For `NC(=S)C(N)=S`, the Potency result was “inactive”.

Consider `O=C(CCN1CC1)OCC(CO)(COC(=O)CCN1CC1)COC(=O)CCN1CC1`, for which the Potency result is “inactive”.

For the compound `CN1C(=S)CN=C(c2ccccc2)c2cc(Cl)ccc21`, the Potency entry is “inactive”.

Take `C[C@@H]1CN(C2CCC(C#N)(c3ccc(F)cc3)CC2)CC[C@]1(C(=O)O)c1ccccc1` (stereo not given in full): the Potency entry is “inactive”.

Turning to `CCOc1nc(C(Cl)(Cl)Cl)ns1`, the Potency result was “inactive”.

Regarding `COc1cc(OC)nc(Sc2cccc(Cl)c2C(=O)O)n1`, the Potency result is “inactive”.

`C=C(C)[C@@H]1CC=C(C=O)CC1`: the Potency result was “inactive”.

`CCC(Cl)[N+](=O)[O-]` (stereo not given): the Potency entry was “inactive”.

Turning to `CC1(C)CON(Cc2ccccc2Cl)C1=O`, the Potency result was “inactive”.

On to `Nc1ccccc1Cl`, for which the Potency result was “inactive”.

With `Cc1cc(C)nc(Nc2ccccc2)n1`, the Potency entry is “inactive”.

As to `CCOC(=O)CP(=O)(OCC)OCC`, the Potency entry is “inactive”.

On to `CCC(C)n1c(=O)[nH]c(C)c(Br)c1=O` (stereo not given), for which the Potency result is “inactive”.

Consider `CC(C)[N+](=O)[O-]`, for which the Potency entry was “inactive”.

Regarding `CCCCc1c(C)nc(NCC)[nH]c1=O`, the Potency result was “inactive”.

Consider `Nc1cnn(-c2ccccc2)c(=O)c1Cl`, for which the Potency entry was “inactive”.

For the compound `CCOP(=O)(OCC)OP(=O)(OCC)OCC`, the Potency result was “inactive”.

With `COc1ncc(F)c2nc(S(=O)(=O)Nc3c(F)cccc3F)nn12`, the Potency entry was “inactive”.

Take `CCCCP(CCCC)CCCC`: the Potency entry is “inactive”.

Take `C[C@]12CC[C@H]3[C@@H](CCC4=CC(=O)CC[C@@]43C)[C@@H]1CC[C@@H]2C(=O)O`: the Potency entry was “inactive”.

Consider `O=C(Nc1ccccc1)N(Cc1ccc(Cl)cc1)C1CCCC1`, for which the Potency entry was “inactive”.

On to `C#C[C@]1(O)C=C[C@H]2[C@@H]3CCC4=CC(=O)CC[C@@H]4[C@H]3CC[C@@]21CC`, for which the Potency result is “inactive”.

For the compound `CCOP(=S)(OCC)Oc1ncn(-c2ccccc2)n1`, the Potency was 31.7 µM (active).

On to `CN1CCN(C(=O)O[C@H]2c3nccnc3C(=O)N2c2ccc(Cl)cn2)CC1`, for which the Potency result was “inactive”.

Regarding `COC(=O)c1c(C(F)F)nc(C(F)(F)F)c(C2=NCCS2)c1CC(C)C`, the Potency entry is “inactive”.

For `COC(=O)c1ccccc1S(=O)(=O)NC(=O)N(C)c1nc(C)nc(OC)n1`, the Potency entry is “inactive”.

Turning to `c1coc(-c2nc3ccccc3[nH]2)c1`, the Potency result was “inactive”.

Turning to `N#CCNCC#N`, the Potency entry was “inactive”.

Turning to `Cc1cnc[nH]1`, the Potency result was “inactive”.

Take `N#CC(O)c1ccccc1` (stereo not given): the Potency entry was “inactive”.

As for `CCC(=O)c1ccccc1`, the Potency result is “inactive”.

As to `Nc1cc(Cl)ccc1O`, the Potency result is “inactive”.

Consider `[O]=[Cd]`, for which the Potency result was “inactive”.

As for `CC1(C(=O)Nc2ccc(O)c(Cl)c2Cl)CCCCC1`, the Potency result is “inactive”.

Regarding `O=[N+]([O-])c1cccc2cccnc12`, the Potency entry is “inactive”.

Regarding `COc1ccc2c(c1OC)CN1CCc3cc4c(cc3C1C2)OCO4` (stereo not given), the Potency is 8.71 µM (active).

Consider `COC(C)(C)C`, for which the Potency entry is “inactive”.

Regarding `N#Cc1ccncc1`, the Potency result was “inactive”.

With `O=C1OC(=O)C2C1C1(Cl)C(Cl)=C(Cl)C2(Cl)C1(Cl)Cl` (stereo not given), the Potency result is “inactive”.

Regarding `Fc1ccc(C2(Cn3cncn3)OC2c2ccccc2Cl)cc1` (stereo not given), the Potency entry is “inactive”.
